Rows were chosen to be rich in hits. Some 2.3% of all compounds tested hit in one or more screens of this group.
Rango complex inh: prevents formation of the Rango-importin beta complex; Q14974; Potency, µM (highest dose often 92.2 µM); hit rate 0.031% among 340,000; Rango CFP/YFP FRET sensor + importin beta, 45 min; calls by dose curve; note: nearly all actives have a fitted effect of over 15% in size
Target sequence (Q14974 whole entry, looked up): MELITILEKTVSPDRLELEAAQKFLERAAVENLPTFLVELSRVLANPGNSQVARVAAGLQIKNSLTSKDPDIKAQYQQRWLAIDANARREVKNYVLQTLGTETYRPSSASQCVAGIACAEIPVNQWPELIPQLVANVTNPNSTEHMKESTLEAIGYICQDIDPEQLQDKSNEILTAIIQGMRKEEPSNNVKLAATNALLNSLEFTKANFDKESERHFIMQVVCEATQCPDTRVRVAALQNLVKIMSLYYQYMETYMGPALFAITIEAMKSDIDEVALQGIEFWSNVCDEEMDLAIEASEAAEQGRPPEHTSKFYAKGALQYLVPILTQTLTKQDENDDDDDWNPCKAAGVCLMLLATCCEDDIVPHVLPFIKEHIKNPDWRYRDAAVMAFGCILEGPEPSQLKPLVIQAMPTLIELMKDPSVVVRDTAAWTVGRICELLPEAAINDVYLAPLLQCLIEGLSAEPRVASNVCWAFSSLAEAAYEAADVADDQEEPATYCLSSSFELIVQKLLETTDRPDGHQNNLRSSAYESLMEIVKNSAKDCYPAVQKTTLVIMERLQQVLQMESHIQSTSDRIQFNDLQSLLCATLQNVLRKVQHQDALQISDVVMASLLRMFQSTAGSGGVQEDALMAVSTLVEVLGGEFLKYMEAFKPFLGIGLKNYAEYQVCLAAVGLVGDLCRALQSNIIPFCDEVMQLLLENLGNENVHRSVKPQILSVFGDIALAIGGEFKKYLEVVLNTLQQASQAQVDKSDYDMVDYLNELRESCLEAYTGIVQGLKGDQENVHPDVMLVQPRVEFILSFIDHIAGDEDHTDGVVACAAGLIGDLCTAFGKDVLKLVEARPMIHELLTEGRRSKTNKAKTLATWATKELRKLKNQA
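Inhibition scored from the CFP 486 nm/YFP 530 nm FRET ratio 45 min after adding 0.125 microM importin beta to 50 nM Rango biosensor preincubated 5 min with compound (room temperature, PBS with DTT, Tween-20, BSA). No-importin wells as positive control.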
Nrf2 inh: Nrf2 pathway inhibition | hit rate 2.1% among 360,000 | Potency, µM (top dose mostly 46 µM), usual class: inhibitors | A549 ARE-Fluc reporter, luciferase luminescence, 18-24 h | AID 504444; note: nearly all actives have a fitted effect of over 60% in size
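Two sequential reads on A549 ARE_Fluc cells exposed to compound for 18-24 h: a CellTiter-Fluor fluorescence read for viability, then a luciferase luminescence read for Nrf2/ARE activity.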
Nrf2 activator: Nrf2 pathway activation; AREc32 ARE-luciferase reporter (MCF7-derived line), luminescence, 24 h; Potency, µM (titrated, usually from 46.1 µM), hits mostly activators; hit rate 0.31% among 410,000; note: nearly all actives have a fitted effect of over 65% in size
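Luminescent ARE reporter assay in AREc32_Fluc cells: overnight plating at 37 deg C, 24 hr compound incubation, Steady-Glo added, 30 min RT before reading.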
A549 tox-1: kills or reduces viability of A549 cells in Nrf2 counter-screen; A549 ARE-Fluc cells, CellTiter-Fluor viability, 18-24 h; Potency, µM (top dose mostly 46 µM), most hits filed as inhibitors; hit rate 0.16% among 390,000; AID 504648
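A549 ARE-Fluc cells in 5% FBS OPTI-MEM, 5000 cells/well, rested 2 h then exposed to compounds in concentration-response for 18-24 h at 37 °C. Viability by CellTiter-Fluor fluorescence (Ex 405/Em 525) after 30 min; luciferase luminescence (BugLite, 15 min, RT) read afterwards.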
Rango release inh: prevents RanGTP from dissociating the Rango-importin beta complex; O95149+P62826; Biochemical FRET Rango-importin beta, RanGTP-induced dissociation; Potency, µM (highest dose often 46.1 µM); hit rate 0.071% among 340,000; calls by dose curve; note: nearly all actives have a fitted effect of over 45% in size
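Rango (0.1 uM)–importin beta (0.25 uM) complex; RanGTP-RCC1 trigger; 45 min RT; CFP/YFP FRET read.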
FLuc enzyme inh: counter-screen for Nrf2 inhibitors: firefly luciferase enzyme inhibition; hit rate 4% among 1,400; AID 720522; Potency, µM (doses to about 57.5 µM), hits mostly inhibitors; shares compounds with Nrf2 inh; purified firefly luciferase, luminescence inhibition; note: nearly all actives have a fitted effect of over 65% in size
A549 tox-2: A549 cytotoxicity, Nrf2 inhibitor counterscreen | shares compounds with Nrf2 inh | hit rate 2% among 1,400 | A549 ARE-Fluc cells, cytotoxicity counterscreen | Potency, µM (doses to about 46.1 µM), usual class: inhibitors | AID 720523;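 note: cells exposed to compounds for 18 to 24 hours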
ARE-Fluc inh: confirmation of Nrf2 inhibitors in A549 ARE reporter cells. shares compounds with Nrf2 inh. A549 ARE-firefly luciferase reporter, luminescence. Potency, µM (series often up to 46.1 µM), actives largely listed as inhibitors. hit rate 74% among 1,400. AID 720524; note: nearly all actives have a fitted effect of over 65% in size
Numbers stand for hits; i = inactive; ? = inconclusive; nt = not tested or not shown; [ ] = remark or other dose. Unless noted, calls come from the whole dose curve; as a rule, active = well fitted curve in the direction sought with a large enough effect; inconclusive = small, poorly fitted or top-dose-only effect, or another doubt; inactive = no such curve, though single readings can be large; an effect the other way counts as inactive or inconclusive.

SMILES	Rango complex inh	Nrf2 inh	Nrf2 activator	A549 tox-1	Rango release inh	FLuc enzyme inh	A549 tox-2	ARE-Fluc inh
O=C(O)C1(c2ccccc2)CCN(S(=O)(=O)c2cccc(Cl)c2)CC1	i	i	i	i	i	nt	nt	nt
CCCNC(=O)CN1C(=O)COc2ccc(S(=O)(=O)N3CC(C)CC(C)C3)cc21 (centres undefined)	i	i	i	i	i	nt	nt	nt
CC(C)(C)c1ccc(-c2noc(CCC(=O)NCc3ccco3)n2)cc1	i	0.018µM	i	12µM	i	1.2µM	i	0.82µM
COc1ccc(NC(=O)c2sccc2-n2cccc2)cc1	?	i	?	i	i	nt	nt	nt
COc1ccc2[nH]c(=O)c3c(c2c1)OC(C)(C)C=C3	i	8.2µM	i	i	i	i	i	12µM
COc1cc(OC)c(NC(=O)CSc2cc(=O)n(C)c3ccc(Cl)cc23)cc1Cl	nt	i	i	i	nt	nt	nt	nt
CC1CCC(NC(=O)c2cc(Cl)nc3ccccc23)CC1 (centres undefined)	i	?	i	i	i	nt	nt	nt
CCOc1ccc(Oc2ccccc2NC(=O)CSCC(=O)Nc2cc(C)on2)cc1	i	9.2µM	i	i	i	i	i	7.3µM
COc1ccc2cc(C3CC(c4cccs4)=NN3C(C)=O)c(Cl)nc2c1 (centres undefined)	i	i	i	i	i	nt	nt	nt
CC(C)(C)c1ccc(-c2noc(CCC(=O)Nc3cccc(Cl)c3)n2)cc1	nt	0.15µM	i	i	nt	?	i	nt
O=C(Nc1ccc(Cl)cc1)Nc1ccc(N2CCCC2)c(S(=O)(=O)Nc2ccccc2Cl)c1	i	3.26µM	i	?	i	i	?	6.51µM
COc1ccc(-c2cnc(SCC(=O)Nc3cc(C)on3)n2Cc2ccco2)cc1	i	i	i	i	i	nt	nt	nt
OCc1c[nH]c2ccccc12	?	i	i	i	i	nt	nt	nt
COCC(C)n1c(-c2ccc3c(c2)NC(=O)CO3)csc1=Nc1ccc(OC(F)F)cc1 (centres undefined)	i	10µM	i	?	i	i	i	9.2µM
Cc1ccc(OCCC(=O)OCC(=O)NC2CCS(=O)(=O)C2)cc1 (centres undefined)	i	i	i	i	i	nt	nt	nt
Cc1ccc2c(c1)N(C(=O)N1CCC(C(=O)NCc3cccs3)CC1)CC(C)O2 (centres undefined)	nt	i	i	i	nt	nt	nt	nt
Cc1onc(-c2c(F)cccc2Cl)c1C(=O)Nc1nnc(C(F)(F)F)s1	i	1.5µM	i	?	i	i	i	0.12µM
Cc1cc(C)nc(Nc2n[nH]c(C)n2)n1	i	5.8µM	i	i	i	i	i	i
CNC(=S)Nc1ccc(N2CCN(c3ccc(C(F)(F)F)cn3)CC2)nc1	i	4.1µM	i	i	i	i	i	6.5µM
CCCNc1nc2c(c(=O)n(C)c(=O)n2C)n1CCC(C)C	i	9.2µM	i	i	i	i	i	?
Clc1ccc(/C=C/c2ccncc2)cc1Cl	nt	nt	nt	nt	nt	i	i	?
Oc1cccc2c(CC(O)c3c[nH]c4ccccc34)ccnc12 (centres undefined)	nt	nt	nt	nt	nt	i	i	4.1µM
COc1ccc(NC(=O)COC(=O)Cn2cnc3ccccc32)cc1	i	i	i	i	i	nt	nt	nt
O=C1c2ccccc2-n2c1nc1ccccc1c2=O	i	5.2µM	i	i	i	i	16µM	6.5µM
Cc1cc(O)c2c(c1O)C(=O)[C@]13C(=C2O)C(=O)[C@@H]2[C@@H](O)[C@H]1[C@@H]1[C@H](O)[C@H]3C(=O)C3=C(O)c4c(O)cc(C)c(O)c4C(=O)[C@]312	?	0.37µM	i	?	?	?	?	1.2µM
SMILES	Rango complex inh	Nrf2 inh	Nrf2 activator	A549 tox-1	Rango release inh	FLuc enzyme inh	A549 tox-2	ARE-Fluc inh
CC1(C)CC(N2CCCC2)=CC(=[N+]2CCCC2)C1	i	2.1µM	i	i	i	i	i	5.2µM
O=C(CCc1nc2ccccc2s1)N1CCN(c2ccccc2)CC1	i	?	i	i	i	nt	nt	nt
COc1cc(Cl)c(C)cc1NC(=O)c1cnn(-c2ccc(F)cc2F)c1C1CCN(C(=O)OC(C)(C)C)CC1	nt	?	i	i	nt	nt	nt	nt
CCCCCCn1c(NCC)nc2c1c(=O)n(C)c(=O)n2C	i	3.66µM	i	i	i	i	i	5.8µM
CC(=O)Nc1ccc(S(=O)(=O)N2CCN(S(=O)(=O)c3c(F)cccc3F)CC2)cc1	nt	i	nt	i	nt	nt	nt	nt
COCCNC(=O)c1ccc2c(c1)N(Cc1ccc(C(F)(F)F)cc1)C(=O)c1ccccc1S2	nt	?	i	i	nt	nt	nt	nt
CCc1cccc(NC(=O)CCCCCC2NC(=O)NC2C)c1 (centres undefined)	i	i	i	?	i	nt	nt	nt
Cc1cc(NS(=O)(=O)c2ccc(NC(=O)Cc3ccc(Cl)c(Cl)c3)cc2)no1	i	i	i	i	i	nt	nt	nt
COc1ccc2cc3c(N)nn(C(=O)c4ccccc4Cl)c3nc2c1	i	9.2µM	i	i	i	i	i	?
c1c[nH]c(CNc2ncnc3ccc(-c4ccc5c(c4)OCO5)cc23)n1	nt	i	nt	i	nt	nt	nt	nt
Cc1ncccc1C(=O)N1CCCC(CNC(=O)C2(c3ccc(Cl)cc3)CC2)C1 (centres undefined)	i	i	i	i	i	nt	nt	nt
CC(C)(C)OC(=O)NCCc1nnc(SCc2ccccc2)o1	i	i	i	i	i	nt	nt	nt
Cn1nccc1C(=O)Nc1cc(Cl)ccc1Cl	i	2.91µM	i	i	i	i	i	5.8µM
Cc1c(C(=O)NCc2ccccc2Cl)sc2nc3n(c(=O)c12)CCCCC3	nt	4.61µM	i	i	nt	i	i	i
O=S(=O)(c1cccs1)N1CCN(c2ccc(O)cc2)CC1	i	?	i	i	i	i	?	1.84µM
CCCC[n+]1c(/C=C/c2c(OC)cc(OC)cc2OC)ccc2ccccc21	nt	nt	nt	nt	nt	i	?	1.6µM
O=c1[nH]c(=O)n(Cc2ccco2)c2c1C(C(F)(F)F)(C(F)(F)F)N=C(c1ccc(F)cc1)N2	i	4.1µM	i	i	i	i	i	2.9µM
CC1=Nc2cc(C(=O)NC3CCCCC3)ccc2Sc2ccc(Cl)cc21	nt	nt	i	i	nt	nt	nt	nt
O=C1C=C(Nc2ccc(Cl)cc2)CC(c2ccco2)C1 (centres undefined)	i	i	i	i	i	nt	nt	nt
CCOc1ccc(-c2nnc(SCC(=O)NCCC(C)C)nc2-c2ccc(OCC)c(OC)c2)cc1OC	nt	nt	i	i	nt	nt	nt	nt
CCc1ccccc1NC(=O)NC1CCCCCCC1	i	i	i	i	i	nt	nt	nt
Cc1ccc(C)c(SC2=NS(=O)(=O)c3ccccc32)c1	nt	i	nt	i	nt	nt	nt	nt
O=C(/C=C/c1ccc(Cl)cc1)NC(=S)Nc1ccc(NC(=O)c2ccco2)cc1	i	0.82µM	i	i	i	i	i	0.82µM
Fc1ccc(NC(=S)N2CCCN(c3ccc(C(F)(F)F)cn3)CC2)c(F)c1	i	2.9µM	i	i	i	i	i	5.8µM
COc1ccc(Nc2cc(C(=O)NCCCN3CCN(c4ccccc4F)CC3)c3ccccc3n2)c(OC)c1	nt	i	i	?	nt	nt	nt	nt
